The list is not random: actives were taken first. Their share in the collection is about 1.9%.
IEC-6 cytotox – kills IEC-6 intestinal cells in KLF5 counter-screen; IEC-6 cytotoxicity, luminescence viability; 290,000 compounds, 0.78% hits; inhibition, % at 5 µM; AID 1825; in the data active = inhibition above about 22%;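 also: 0% = plate median of test compound wells and 100% = cytotoxic reference compound wells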
KLF5 inh – suppresses KLF5 promoter-driven expression | DLD-1 KLF5 promoter-luciferase reporter, luminescence | AID 1700 | inhibition, % at 5 µM | 290,000 compounds, 0.23% hits;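 active = inhibition above a per-plate limit of that plate's mean compound inhibition plus 3 SD, cut at about 60% in these data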;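 also: 0% = DMSO wells and 100% = LY294002 at 200 µM; higher means less KLF5 promoter-driven luciferase light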
APP 5UTR inh – APP translation inhibition. inhibition, % at 2 µM. 190,000 compounds, 0.82% hits. SH-SY5Y APP 5'UTR-luciferase reporter, luminescence;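 active = inhibition above a set limit, derived from the sample mean plus 3 SD, cut at about 45% in these data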
BaF3 parental – reduces parental Ba/F3 cell viability, JAK2V617F counter-screen. CellTiter-Glo ATP luminescence. inhibition, % at 5.6 µM. 220,000 compounds, 1.1% hits;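 active = inhibition above a per-campaign cutoff, the mean inhibition of all tested compounds plus 3 SD, cut at about 27% in these data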;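 also: 0% = DMSO wells and 100% = JAK Inhibitor I control wells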
Ba/F3 V617F tox – reduce viability of Ba/F3 cells dependent on JAK2V617F | Ba/F3 EpoR-JAK2V617F viability, ATP luminescence | 220,000 compounds, 1.1% hits | inhibition, % at 5.6 µM;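 active = inhibition above the campaign mean plus 3 SD over all tested compounds, cut at about 24% in these data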;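 also: cytokine-independent growth of Ba/F3 cells driven by EpoR plus mutant JAK2; 0% = DMSO-treated cells and 100% = JAK inhibitor I control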
* marks the source's active call; other numbers are inactive results.

What do the screens show for `COc1cc(C)c(Cc2cnc(N)nc2N)cc1OC`?
IEC-6 cytotox: -8.2; KLF5 inh: -16.1; BaF3 parental: -2.0; Ba/F3 V617F tox: 32.8*

How did O=S(=O)(c1ccc2ccccc2c1)N1CCN(C(=S)Nc2ccc(F)cc2)CC1 do in these assays?
IEC-6 cytotox: -0.2; KLF5 inh: -23.1; APP 5UTR inh: 5.5; BaF3 parental: 35.0*; Ba/F3 V617F tox: 19.1

What do the screens show for `Cc1ccc(NC(=O)Nc2cnccn2)cc1`?
IEC-6 cytotox: -3.0; KLF5 inh: -95.6

What do the screens show for `CCSc1ccc2cc(OC)ccc2[n+]1CC`?
IEC-6 cytotox: -5.5; KLF5 inh: -9.0; APP 5UTR inh: 36.0; BaF3 parental: 87.8*; Ba/F3 V617F tox: 81.7*

How did COc1ccc(NC(=O)Cn2nnc(-c3ccccc3NS(=O)(=O)c3ccc(OC)cc3)n2)cc1 do in these assays?
IEC-6 cytotox: 45.7*; KLF5 inh: 74.6*; APP 5UTR inh: 89.2*; BaF3 parental: 66.2*; Ba/F3 V617F tox: 77.8*

How did COc1cc(C2Nc3cccc4cccc(c34)N2)cc(OC)c1OC(C)=O do in these assays?
IEC-6 cytotox: -1.5; KLF5 inh: -6.1; APP 5UTR inh: 8.9; BaF3 parental: 39.9*; Ba/F3 V617F tox: -0.2

How did CC(=O)c1cc2c(cc1NC(=O)c1cc(C)nn1-c1ccccc1)OCO2 do in these assays?
IEC-6 cytotox: -2.0; KLF5 inh: -2.0; APP 5UTR inh: 59.2*; BaF3 parental: 5.8; Ba/F3 V617F tox: 0.1

Results for CCc1c(C)nc2ncnn2c1Nc1ccc(C)cc1 ?
IEC-6 cytotox: 9.5; KLF5 inh: -13.7

What do the screens show for `CC1=CCC2COC(c3ccc[n+](Cc4ccccc4)c3)C1C2` (stereo unspecified)?
IEC-6 cytotox: -1.7; KLF5 inh: 5.7; APP 5UTR inh: -15.6; BaF3 parental: 66.8*; Ba/F3 V617F tox: 46.3*

What do the screens show for `Cc1sc2cc3c(c(C(=O)c4ccccc4)[n+]2c1C)-c1cccc2cccc-3c12`?
IEC-6 cytotox: 5.8; KLF5 inh: -0.7; APP 5UTR inh: 14.4; BaF3 parental: 88.5*; Ba/F3 V617F tox: 100.0*

What do the screens show for `O=C(Oc1c(CN2CCOCC2)cc(Cl)c2cccnc12)c1ccccc1F`?
IEC-6 cytotox: -1.4; KLF5 inh: -8.5; APP 5UTR inh: 75.4*; BaF3 parental: 3.9; Ba/F3 V617F tox: 0.0

How did O=C(c1cc(COc2ccc3ncccc3c2)on1)N1CCC(O)CC1 do in these assays?
IEC-6 cytotox: 1.2; KLF5 inh: -26.6; APP 5UTR inh: -3.9; BaF3 parental: 2.9; Ba/F3 V617F tox: 0.4

What do the screens show for `CCc1n(CC(O)COC2CCCCC2)c2ccccc2[n+]1C` (stereo unspecified)?
IEC-6 cytotox: -2.4; KLF5 inh: -9.1; APP 5UTR inh: -4.4; BaF3 parental: 57.0*; Ba/F3 V617F tox: 24.3*

How did COC(=O)c1cccc(NC(=O)/C=C/c2cccc([N+](=O)[O-])c2)c1 do in these assays?
IEC-6 cytotox: 1.0; KLF5 inh: -38.9; APP 5UTR inh: -20.4; BaF3 parental: -1.7; Ba/F3 V617F tox: -6.2

Results for CC(C)CNC(=S)N(CCO)Cc1cc2cc3c(cc2[nH]c1=O)OCO3 ?
IEC-6 cytotox: -2.9; KLF5 inh: -5.4

How did O=C(N/N=C/c1ccccc1)c1ccco1 do in these assays?
IEC-6 cytotox: 3.1; KLF5 inh: -108.8; BaF3 parental: 0.9; Ba/F3 V617F tox: -0.8

Results for N#CC(C#N)=C1C=CC=CN1/C(=C\c1ccccc1Cl)C(=O)c1ccccc1 ?
IEC-6 cytotox: 5.6; KLF5 inh: -7.4; APP 5UTR inh: 92.3*; BaF3 parental: 1.2; Ba/F3 V617F tox: 2.5

How did CC(Oc1ccc2ccccc2c1)C(=O)NNC(=O)Nc1ccccc1F (stereo unspecified) do in these assays?
IEC-6 cytotox: 2.8; KLF5 inh: -37.7

What do the screens show for `Cc1cccc(NC(=S)/N=C(\N)Nc2nc(C)c3ccc(C)cc3n2)c1`?
IEC-6 cytotox: 4.6; KLF5 inh: -110.5; APP 5UTR inh: -23.7; BaF3 parental: 39.0*; Ba/F3 V617F tox: 34.5*

What do the screens show for `Cc1sc2ncnc(NCC3COc4ccccc4O3)c2c1C` (stereo unspecified)?
IEC-6 cytotox: 8.8; KLF5 inh: -6.0; APP 5UTR inh: 7.6; BaF3 parental: 73.2*; Ba/F3 V617F tox: 53.1*

Results for Cc1cc(/C=N/Nc2nc(N3CCOCC3)nc(N3CCOCC3)n2)c(C)n1-c1ccccc1 ?
IEC-6 cytotox: -3.4; KLF5 inh: -31.5; APP 5UTR inh: 17.1; BaF3 parental: 5.5; Ba/F3 V617F tox: -3.0

How did CS(=O)(=O)c1ccc(Sc2nc3ccccc3s2)c([N+](=O)[O-])c1 do in these assays?
IEC-6 cytotox: -2.6; KLF5 inh: 1.4; APP 5UTR inh: 18.7; BaF3 parental: 45.5*; Ba/F3 V617F tox: 65.6*

Results for CN1CCN(NC(=O)/C=C/c2cccc([N+](=O)[O-])c2)CC1 ?
IEC-6 cytotox: 0.3; KLF5 inh: -9.0

How did CC(C)CNC(=O)c1cccc(NC(=O)c2ccc3c(c2)C(=O)N(C)C3=O)c1 do in these assays?
IEC-6 cytotox: 0.0; KLF5 inh: -42.1

What do the screens show for `CCOC(=O)C1(CCOC)CCN(C(=O)c2ccccc2-c2cccc(C)c2)CC1`?
IEC-6 cytotox: 3.6; KLF5 inh: -27.1; APP 5UTR inh: -5.0; BaF3 parental: 81.5*; Ba/F3 V617F tox: 3.5

Results for CCc1ccccc1NC(=S)N(CCN1CCOCC1)Cc1ccccc1F ?
IEC-6 cytotox: 1.4; KLF5 inh: 3.8; APP 5UTR inh: -20.5; BaF3 parental: 2.9; Ba/F3 V617F tox: 1.0

How did COc1ccc(/C=N/NC(=O)CC2N=C(Cc3ccccc3)NNC2=O)cc1OC (stereo unspecified) do in these assays?
IEC-6 cytotox: 2.2; KLF5 inh: -4.8; APP 5UTR inh: -19.9; BaF3 parental: 4.4; Ba/F3 V617F tox: 4.0

Results for CC(=O)Nc1nc2ccc(S(=O)(=O)N3CCCC3)cc2s1 ?
IEC-6 cytotox: -2.7; KLF5 inh: -17.7

Results for CCn1c(SCC(=O)Nc2ccccc2)nc2ccccc2c1=O ?
IEC-6 cytotox: -4.4; KLF5 inh: -6.3

Results for CCCCC(=O)Nc1cc(OCC)c(NC(=S)NC)cc1OCC ?
IEC-6 cytotox: 1.9; KLF5 inh: -24.7; APP 5UTR inh: -0.1; BaF3 parental: 61.9*; Ba/F3 V617F tox: 23.7*

What do the screens show for `CC(C)N(C(=O)COC(=O)c1cccc(C(=O)OCC(=O)N(C(C)C)C(C)C)n1)C(C)C`?
IEC-6 cytotox: -8.1; KLF5 inh: -7.4; APP 5UTR inh: -5.8; BaF3 parental: 0.4; Ba/F3 V617F tox: -1.4

Results for O=C(N1CCN(c2ccccn2)CC1)N1c2ccccc2Sc2ccccc21 ?
IEC-6 cytotox: 17.3; KLF5 inh: 19.2; APP 5UTR inh: 94.2*; BaF3 parental: 76.3*; Ba/F3 V617F tox: 70.7*

How did Nc1ccc(S(=O)(=O)c2ccccc2)nc1 do in these assays?
IEC-6 cytotox: -7.4; KLF5 inh: -15.5

How did N#CC(C#N)=C(Nc1ccc(F)cc1)SCc1cccc(F)c1 do in these assays?
IEC-6 cytotox: 33.7*; KLF5 inh: 33.8; APP 5UTR inh: 4.0; BaF3 parental: 67.1*; Ba/F3 V617F tox: 55.2*

Results for Cc1cc(C2=NNC(=NC3CC3)SC2)c(C)n1-c1ccccc1F ?
IEC-6 cytotox: 6.5; KLF5 inh: -16.0; APP 5UTR inh: 69.5*; BaF3 parental: 4.1; Ba/F3 V617F tox: -0.6
